# Compounds without any hit were thinned out: in the full panel of roughly 83,000, 20% have a hit.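 Note: values are percent growth. 100 is the growth of untreated cells, values between 100 and 0 indicate rising inhibition; between -100 and 0 indicates cell death.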 Unmarked numbers belong to inactive results. Active and inactive are the calls of the source. The calls were made as follows: active = growth percent below 10; inactive = the rest.
# Experiments:
# Test in all cases: NCI-60 one-dose screen, 48 h (100 = growth as untreated, 0 = no growth, -100 = all killed)
# DU-145 prostate = conditions: 10 µM unless noted
# K-562 leukemia = conditions: 10 µM unless noted
# MALME-3M melanoma = conditions: 10 µM unless noted
# RXF 393 renal = conditions: 10 µM unless noted
# SF-268 CNS = conditions: 10 µM unless noted
# SF-295 CNS = conditions: 10 µM unless noted
# SF-539 CNS = conditions: 10 µM unless noted
# UACC-257 melanoma = conditions: 10 µM unless noted
# M14 melanoma = conditions: 10 µM unless noted
# HCT-15 colon = conditions: 10 µM unless noted
# HT29 colon = conditions: 10 µM unless noted
# SNB-75 CNS = conditions: 10 µM unless noted
# SNB-19 CNS = conditions: 10 µM unless noted
# U251 CNS = conditions: 10 µM unless noted
# PC-3 prostate = conditions: 10 µM unless noted
# SK-MEL-5 melanoma = conditions: 10 µM unless noted
# UACC-62 melanoma = conditions: 10 µM unless noted
# SK-MEL-28 melanoma = conditions: 10 µM unless noted
# MDA-MB-231 breast = conditions: 10 µM unless noted
# LOX IMVI melanoma = conditions: 10 µM
SMILES,growth (DU-145 prostate),growth (K-562 leukemia),growth (MALME-3M melanoma),growth (RXF 393 renal),growth (SF-268 CNS),growth (SF-295 CNS),growth (SF-539 CNS),growth (UACC-257 melanoma),growth (M14 melanoma),growth (HCT-15 colon),growth (HT29 colon),growth (SNB-75 CNS),growth (SNB-19 CNS),growth (U251 CNS),growth (PC-3 prostate),growth (SK-MEL-5 melanoma),growth (UACC-62 melanoma),growth (SK-MEL-28 melanoma),growth (MDA-MB-231 breast),growth (LOX IMVI melanoma)
CC1=C(C(=O)c2ccccc2)C(c2cccc(Cl)c2Cl)n2c(nc3ccccc32)N1 (configuration not stated),58.1%,61.4%,57.9%,42.8%,43.6%,63.3%,16.6%,76.2%,81.8%,68.7%,54.6%,43%,39.3%,16.9%,45%,54.5%,36.6%,90.2%,–,–
CCN(CC)C(=O)N/C(N)=N/c1nc2ccccc2s1,48.8%,30.3%,56.8%,58.5%,72.6%,32.5%,69.7%,40.5%,71.9%,54%,62.5%,63.9%,56.5%,66.9%,54.9%,-24.9% (active),43.7%,75.4%,–,–
CSc1ccc(C(=O)Nc2ccc3nnn(/C(C#N)=C/c4ccccn4)c3c2)cc1,-40.3% (active),-9.85% (active),-59.3% (active),-95.5% (active),30.5%,34.8%,-92% (active),-38.9% (active),-73.2% (active),-41.8% (active),-86.6% (active),55.9%,-3.44% (active),-78.2% (active),7.72% (active),-57.2% (active),-51.3% (active),-50.2% (active),–,–
C=Cn1cc(C(=O)O)c(=O)c2cc(F)c(N3CCN(c4nccc(-c5nccs5)n4)CC3)cc21,-3.99% (active),11.4%,-29.2% (active),-52.3% (active),22%,-26.4% (active),-42.7% (active),-27.3% (active),-1.11% (active),-51.5% (active),-52% (active),-23.3% (active),-0.431% (active),5.03% (active),8.48% (active),-47.7% (active),-84.7% (active),-38.5% (active),–,–
CSc1ccccc1NC(=O)c1ccc2nn(/C(C#N)=C/c3ccccn3)nc2c1,-99.5% (active),-10.1% (active),-89% (active),-95.8% (active),14.6%,-21.9% (active),-93.1% (active),-91% (active),-88.1% (active),-62.8% (active),-91.9% (active),48.1%,12.3%,-81.6% (active),-57.7% (active),-88.8% (active),-89.6% (active),-91.4% (active),–,–
COc1ccc(/C=C2\C(=O)Nc3ccc(Cl)cc32)cc1OCc1ccccn1,57.5%,51.6%,38.2%,2.03% (active),44%,38.4%,-9.35% (active),72.6%,52.8%,59.9%,76.5%,38.1%,42.4%,-5.73% (active),38.3%,52.4%,20.7%,68%,–,–
N#Cc1c(-c2cccc3ccccc23)cc(-c2cccc(OCC(=O)O)c2)[nH]c1=O,105%,94.2%,87.3%,105%,96.6%,101%,95.5%,97.8%,93.6%,100%,102%,73.7%,97.1%,103%,91.7%,100%,90.5%,102%,–,–
N#Cc1c(-c2ccc(Br)cc2)nc2n[nH]c(-c3ccc(Br)cc3)c2c1-c1ccc(C(F)(F)F)cc1,26.2%,-9.32% (active),-14.5% (active),46.7%,34.7%,1.6% (active),54.2%,28.5%,29.2%,5.75% (active),20.6%,-3.08% (active),20.5%,20.7%,14.5%,14.3%,0.103% (active),49.5%,–,–
C[C@H](Nc1nc(NCCc2ccccc2)nc2ccccc12)c1ccccc1,-85.6% (active),-43.9% (active),-91.7% (active),-90.5% (active),-70.4% (active),-95.8% (active),-96.2% (active),-76% (active),-84.5% (active),-91.2% (active),-90.6% (active),-44.6% (active),-75% (active),-77.7% (active),-54.5% (active),-100% (active),-95% (active),-98.5% (active),–,–
COc1ccc([C@H](C)Nc2nc(Cl)nc3ccccc23)cc1,74.2%,9.94% (active),66.5%,78.3%,76.6%,20.2%,68.3%,48.2%,78.8%,56.1%,28.8%,93.4%,60.6%,74.2%,77.1%,5.57% (active),47.8%,59.9%,–,–
CC1CCCCN1CCCNC(=O)N/C(N)=N/c1nc2ccccc2s1 (configuration not stated),72.1%,-27.6% (active),-93.2% (active),5.45% (active),49.7%,15.3%,-60.9% (active),-86.8% (active),-85.2% (active),-13.6% (active),3.14% (active),4.11% (active),61.5%,40.8%,31.6%,-96.7% (active),-84.2% (active),-97% (active),–,–
N#Cc1cnn(C(=O)c2ccccc2Br)c1NC(=O)c1ccc(Br)cc1Cl,108%,105%,95.8%,100%,116%,94.9%,96.9%,98.5%,101%,101%,104%,–,97.2%,93.3%,103%,98.6%,101%,103%,–,–
O=C(NNc1ccccc1)n1c(=O)c2ccccc2c(=O)n1-c1ccccc1,104%,45.8%,96.5%,109%,92.8%,87.2%,97.5%,77.6%,100%,91.4%,98.8%,80.3%,–,94.1%,92.6%,101%,91.2%,104%,–,–
COc1cc(OC)cc(C(=O)Nc2cccc(-c3cn(-c4ccc(S(N)(=O)=O)cc4)nn3)c2)c1,97.2%,–,79.9%,57.5%,50.3%,63%,60.3%,101%,91.3%,92.2%,114%,51.7%,17.8%,32.2%,91.4%,–,80.4%,81.1%,67.5%,69.3%
CN1CCN(c2ccc(C(=O)/C=C/c3ccc(Br)cc3)cc2)CC1,32.9%,–,74.4%,31.5%,62.2%,35.2%,-34.9% (active),25.4%,-36.3% (active),8.41% (active),6.76% (active),28.3%,31.4%,-75.7% (active),34.4%,–,-9.44% (active),37.7%,16.7%,-13.4% (active)
COc1ccc(C(=O)/C=C/c2cccc(Cl)c2Cl)cc1S(N)(=O)=O,-76.3% (active),–,23.1%,-71% (active),18%,-38.1% (active),-75.5% (active),34.8%,-76.9% (active),-69.4% (active),-6.28% (active),15.2%,6.23% (active),-96.3% (active),5% (active),–,33%,-19.1% (active),1.88% (active),-78.9% (active)
NS(=O)(=O)c1ccc(-n2cc(-c3cccc(NC(=O)c4cc(C(F)(F)F)cc(C(F)(F)F)c4)c3)nn2)cc1,69.7%,52.7%,63.7%,–,45.3%,31.4%,35.1%,91.1%,65%,85.7%,46.6%,–,25%,11.7%,52%,90.5%,73.8%,81.5%,–,–

# Reference: PubChem BioAssay (NCI)
